Among all 31,000 sequences or so, about 1,400 (4.5%) were called active. Many of the other results were omitted from the sample, so actives are more common in it than they were. Unmarked numbers belong to inactive results.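 How the source made its calls: active means median seed-adjusted z-score above 1 or below -1; inactive means the rest.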
Experiment: Novel Modifiers of Survival Motor Neuron (SMN) Protein: Gene Identification via Genome-wide siRNA Screen;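 further: luminescence tracks full-length SMN protein made from the SMN2 reporter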
Details: HEK293T SMN2-luciferase reporter, siRNA knockdown, 72 h; actives lie on both sides
Summary of the method: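 siRNA screen, 10418 genes ×3 siRNAs; 1 pmol/well, lipid reverse transfection into HEK293T SMN2-luc reporter line. 72 h, 37 °C, 5% CO2; ONE-Glo readout. Data: neg-ctrl normalized, log10, MAD; hit = MAD >1.0 or < -1.0.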

Sequence	median seed-adjusted z-score
ACACGUUGGAAGUAGCUGATT against OTUD4	0.167
GCGUUAUCCUCACCUUCAATT against G6PD	0.593
CGACUUGCUAAGCUACAUATT against MAOA	0.665
GUGACUAUGAGCUCAAAUATT against RAVER1	-0.0873
CAUUAGCAGUUGUCCCGUUTT against P2RY10	-0.432
GGGUCGACCUAUUUCCGAATT against DYSF	-0.23
GAGUCCUAUUACCAGCUCATT against SRM	0
CCGUGGACCAGUACUUUUATT against MAN2B1	-0.246
GGAGCGGUUCAGAUCAAUATT against RAB39	-0.408
GGAGAUGCACAACAUCUUATT against PIP4K2B	0.17
GCACAUAAGGAGGCGAUUATT against WDR33	3.27 (active)
CGACACUGCCGAAUGGAAATT against SRCRB4D	-0.0568
GGAUUGAAAACAAACUCUATT against RET	-0.931
ACAAGAUGUAUCACCUAUATT against ZNF226	0.437
GCACGGAAAUUCUACAAGATT against ABCA4	-1.09 (active)
CGAUUAUUGUGAGCCUAAUTT against JAG1	-0.32
AGAGCAUUGGGUACACCAATT against COL6A2	0.0119
CCACUUUACCCACUACCCATT against ISX	1.99 (active)
GCCUAGAUGAGCGAAUUUATT against LSM3	-1.36 (active)
CCAGGAGAUCUUUGCCUUUTT against SLC4A3	-0.7
GUAUCCAUGUGCAUUUUAATT against NT5E	0.199
CAUCCGUUCCAUACAUGUATT against AEBP2	-0.212

Sequence	median seed-adjusted z-score
CAGCUUAAUUUUUACGCAATT against IPMK	-0.00138
CCUGUUUCCGUGAAGAAAATT against CXCR4	-0.347
GCUCUACUAUUUCUACGAUTT against SPPL2B	0.0324
CAGCUGUUCUCAUAUGCUATT against ATP5G3	0
GGACAAAGACUGUCGCCUATT against DHX35	-0.066
AAACGAUGUUGAUGUCCAATT against ATP6V1E1	-0.312
GUCACGCUAUGAGACCUCATT against E2F1	-0.211
GGAUGAUAUUAACAGGUCATT against USP8	0.743
GGGCAACAGUUGAACACCATT against PDK4	-0.693
GAUGGAUACCUCUACCUGATT against ZNF593	0.215
CAUCUUAAGUGUUUUACAUTT against LMO4	-0.067
AAGCACAACUUGACCGUGATT against USP20	-0.369
CCCUCGAAUUCGCAUAGAATT against DIS3	0.266
GGAUUAUUCCUACCUAAUUTT against CDYL2	-0.379
CAAGUAUAUUGAACGAGGATT against SLITRK4	-0.015
GGAUCGAUUCUGAAUAUGATT against PAPSS1	-0.648
CCUGCCCAAUGUGACCUUUTT against MRC2	-1.34 (active)
UGGUGUACACUGUUACUCATT against LOC158381	0
CAUUAUCUAUUCUAGACAATT against TTC18	-1.15 (active)
GCGUAUGGGAUUACAAGAATT against PAFAH1B1	0.391
CGAACUCCGCUUUUUCUUATT against FZD7	-0.159
UCAUCUACCUGAUGCGUAUTT against TAF6	-1.36 (active)

Sequence	median seed-adjusted z-score
GGACACCACAGUACCUAAATT against IL22RA1	-1.14 (active)
ACAGAAUAAUGUACAAGAATT against POLR2K	-3.72 (active)
AGUUUGAUGUUAUCAAUCUTT against PRKAG1	0.431
GGAAUUUCGGCACUCAGAATT against CHIT1	-0.578
AGAGCGACCUCACCACCAATT against RAB1B	1.55 (active)
GAAUUCAGCAUGACCGAUATT against GABPA	1.43 (active)
GCUCUGUACAGGAAACUCUTT against IL2RA	0.587
GCUGACCGCUGGGUGAUAATT against TMPRSS6	1.29 (active)
GGCUCAACAUACAUCAGAATT against ZNF350	0.133
CGACUGGAUGUAUAAGCAUTT against TGIF2LX	-0.568
GGAUGCACCACAUCUAGUATT against RPS6KA3	-0.0233
GAAGGUUUCUGUGCCCUCATT against SLC4A9	0
CGAAUCUCAUGUUCAGGAATT against LPA	-0.321
GAAAUACUGCGGUAUAAAATT against SYTL2	0.211
GCAUUAGAAACUUACAAGATT against TROVE2	0.399
GGAGGUCUCAAGUUCAACATT against LENG8	-0.00539
CCACGCUCAUCAUCUCCAATT against SLC4A2	-0.539
CUAGUUUGUUGCAAAAUAATT against CDKN2C	-0.0789
UCGAGGAAAUGAUCCGGGATT against GALE	-0.153
UAAAGUUCUUUUAUCCAUUTT against UBE2D3	1.62 (active)
CUCUCUCUGCAACACCUUUTT against SLC39A3	0.0298
GGACAAAUUUUGGAGAGAATT against COG2	0.791

Sequence	median seed-adjusted z-score
CUAAGACCAGUAUAGUAAATT against ARF6	-0.805
GAACCUGGAUCACAUAAUATT against DFFB	0.242
GGAAAAGUAUGAACUGAAATT against TREM1	0
GAAGGACCCAGAUCUCUUUTT against ADCK1	-0.177
GUGGUUUCUUGAUCUGAAATT against HSDL2	-0.0717
GCUUGAGUAUAGAUAAAGATT against PAM	0
GGUCUUGAAGUGUACCCUATT against ITGAV	1.17 (active)
GGUCAAUUCAGUGAAGAUATT against ARL8B	-0.477
GGUUGACAGUGUGCCUAAATT against NRIP1	0.789
CCUUGGAGGAGAUCGCUGATT against TEKT2	-0.349
GGAACUCUUUGCUGAAUUUTT against THOC4	-1.54 (active)
GCGGUAAACUCGACACGUUTT against MARK3	0.271
GGACUGUACAACACUCUGATT against TGFB3	-0.354
AGAUUAAGAUGUUCUACGATT against ADI1	0.0593
GCAUGCCCAUGAACAAAAATT against B3GNT1	0.0931
GGAGCUGAAUGAGCUGACATT against OSBPL7	0
GAAUUGGAGUGAUUCGAAUTT against NETO2	-0.136
GCAGUACGGAAGCUACCGATT against SS18L1	-0.174
GGAGGUCAUUAAAACACCATT against HADH	1.11 (active)
CAAUCUUCUUGGGAUUAUUTT against TRPC7	0.146
GGAUAAUACAGAAGCAGAATT against SAP30BP	-0.257
ACUUGGAUCAUUUCCCUGATT against SLC13A5	0

Sequence	median seed-adjusted z-score
CGGUGCUGUUCGUCGUCUATT against GJD3	-0.251
GGGAUGAUUCAGACAAACATT against ZC3HAV1	0.522
CCGUGAACCCAGAACAGUATT against PIP4K2A	0.469
GGCUAUACAGGGUAGACAATT against PXDNL	-0.186
GGAUUAAGCCCUUCGAAGATT against SOCS5	0.312
GGAUUAACAUAUGAUGACATT against ADAM18	-0.913
CAACUAGUGGAGAAGAUCATT against FAM63B	0.111
GCUCUUAUGCGACAGUUUATT against PFTK2	-1.16 (active)
GGCAUUGCUUAAUGAUAUATT against SF3B1	-3.65 (active)
CCAGGACAUUCGAAAGCGATT against TRAF4	-1.16 (active)
AGUUCACCCUCGUACUCUATT against FURIN	0.0975
CAUUAGUACUUCGAUCUAUTT against PHCA	0.0568
CGAGUUAGCAAGUUCAGCATT against CTRL	0.0758
AGAGCAAAACAGUCCGAUATT against PCDH8	-1.03 (active)
GCACGAAUGAGGACGAUGATT against SPRY4	-1.23 (active)
CCACCAGCGUGAUCAUUGUTT against GALNT6	-0.287
CCUCAGGGAAGUACCCAAATT against RNASE8	0.00771
CAACGAUCCCUGUACCAGUTT against GABBR2	-0.038
UACAUAUGCUGGACAGAAATT against SSU72	-1.64 (active)
GCACAAGCAUUGGAAAUAATT against MAP4	1.67 (active)
